Screens from PubChem.
This is a sample that favours compounds with a hit; in the whole collection about 12% have one here.
HP1b chromo inh – HP1-beta chromodomain-methylated histone interaction inhibition. Potency, µM (highest dose often 114 µM), for inactives: top-dose activity change, negative = inhibition, most hits filed as inhibitors. P83916. actives 0.56% (n = 390,000). AlphaScreen HP1-beta / biotin-H3K9me3 peptide binding; note: nearly all actives have a fitted effect of over 70% in size
Target sequence (P83916 whole entry, looked up): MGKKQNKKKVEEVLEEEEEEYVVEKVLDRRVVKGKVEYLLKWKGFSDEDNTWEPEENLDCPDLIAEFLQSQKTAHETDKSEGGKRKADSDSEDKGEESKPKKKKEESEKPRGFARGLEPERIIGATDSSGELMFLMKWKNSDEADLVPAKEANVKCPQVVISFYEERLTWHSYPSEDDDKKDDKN
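HP1-beta protein (50 nM final) preincubated 30 min at room temperature with biotinylated H3(1-18)K9me3 peptide (50 nM) in PBS pH 7.4, 0.01% Tween-20, then compound added for 30 min. AlphaScreen streptavidin donor/nickel chelate acceptor beads (10 ug/mL final), 30 min dark, luminescence read.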
L3MBTL1 inh – blocks human L3MBTL1 | AlphaScreen L3MBTL1–H3K9me1 peptide binding | Potency, µM (highest dose often 57.1 µM), without a hit: top-dose activity, negative = inhibition, actives largely listed as inhibitors | actives 0.66% (n = 230,000); note: % is set by controls: 0 for no effect and ±100 for the full control effect; nearly all actives have a fitted effect of over 60% in size
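First, the protein-peptide complex forms for 30 min at room temperature (L3MBTL1 50 nM, biotinylated H3K9me1 peptide 75 nM). Next, compounds are pin-transferred and incubated 30 min. Finally, AlphaScreen beads are added and read after 30 min.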
BAZ2B inh – inhibitors of human BAZ2B bromodomain; Q9UIF8; AlphaScreen BAZ2B-H3K14Ac peptide displacement; Potency, µM (series often up to 114 µM), without a hit: top-dose activity change, negative = inhibition, usual class: inhibitors; actives 4.4% (n = 360,000); AID 504333; note: % is set by controls: 0 for no effect and ±100 for the full control effect; nearly all actives have a fitted effect of over 60% in size
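AlphaScreen displacement of biotin-H3(5-23)K14Ac peptide (50 nM final) from BAZ2B (50 nM final) in PBS pH 7.4, 0.01% Tween-20; complex preformed 30 min RT, then compounds (top 110 uM) 30 min RT, beads 20 min dark.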
G9a block – G9a (human) methyltransferase inhibition; Q96KQ7; G9a H3K9 monomethylation, AlphaScreen, 2 h; Potency, µM (titrated, usually from 102 µM), without a hit: top-dose activity, negative = inhibition, hits mostly inhibitors; actives 8.8% (n = 350,000); AID 504332; note: % is set by controls: 0 for no effect and ±100 for the full control effect; nearly all actives have a fitted effect of over 75% in size
Target sequence (Q96KQ7 913-1193 limits assumed): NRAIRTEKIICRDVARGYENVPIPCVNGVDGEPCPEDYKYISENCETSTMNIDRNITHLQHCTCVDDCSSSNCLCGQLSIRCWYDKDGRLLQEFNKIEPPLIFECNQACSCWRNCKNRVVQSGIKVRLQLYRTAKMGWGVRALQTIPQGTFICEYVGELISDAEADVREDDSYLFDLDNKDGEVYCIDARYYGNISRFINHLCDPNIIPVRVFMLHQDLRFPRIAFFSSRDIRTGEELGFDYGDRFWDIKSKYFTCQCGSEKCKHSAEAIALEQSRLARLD
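Using a bead-based AlphaScreen, monomethylated H3K9 product from 2 h room-temperature reactions (G9a 20 nM, peptide 500 nM, SAM 20 uM) was detected with 0.5 ug/mL rabbit anti-H3K9me1 antibody.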
Sfp PPTase inh – Sfp phosphopantetheinyl transferase inhibition. Biochemical Sfp PPTase activity, qHTS. Q9F4F7. Potency, µM, without a hit: largest response in the series, negative = inhibition, most hits filed as inhibitors. actives 3.5% (n = 310,000);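 note: the enzyme is Sfp with the accession as filed and its product quenches rhodamine fluorescence; 0% = enzyme reaction without inhibitor and -100% = no enzyme wells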
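Compounds were incubated with enzyme (final 15 nM) for 15 min at room temperature before substrate addition started the reaction. Fluorescence at 525 nm excitation, 598 nm emission was recorded immediately and after 30 minutes.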
JMJD2A Tudor inh – inhibitors of human JMJD2A Tudor domain | O75164 | AlphaScreen JMJD2A-Tudor / H3K4me3 peptide binding | Potency, µM (series often up to 114 µM), for the others: at the top dose activity change, negative = inhibition, usual class: inhibitors | actives 4.4% (n = 390,000) | AID 504339; note: % is set by controls: 0 for no effect and ±100 for the full control effect; nearly all actives have a fitted effect of over 50% in size
Active calls of the source: *; [ ] = remark or other dose. Calls come from the whole dose curve; as a rule, active = well fitted curve in the direction sought with a large enough effect; inconclusive = small, poorly fitted or top-dose-only effect, or another doubt; inactive = no such curve, though single readings can be large; an effect the other way counts as inactive or inconclusive. Potency is the fitted concentration of half-maximal effect.

Screening Cn1cccc1C(=O)N1CCC[C@@]2(CCN(Cc3cc(C(F)(F)F)cc(C(F)(F)F)c3)C2)C1 returned G9a block -3%[12.7 µM] and Sfp PPTase inh 46%.
Screening S=C(NCc1ccccn1)NN=Cc1ccccn1 returned HP1b chromo inh -4% and JMJD2A Tudor inh 32µM*.
Screening Cc1c(Cl)cccc1NC(=O)CCC(=O)N/N=C/c1ccc[nH]1 returned HP1b chromo inh 2%, L3MBTL1 inh -8%, BAZ2B inh 5%, G9a block 18µM*, Sfp PPTase inh 45µM* and JMJD2A Tudor inh -29%.
`Cc1ccc(/C=C/C(=O)OCC(=O)c2ccc3c(c2)NC(=O)CO3)o1` gave HP1b chromo inh -6%, L3MBTL1 inh 0% and JMJD2A Tudor inh -23%.
For COCCNC(=O)Cn1c(=O)n(-c2ccc(C)c(C)c2)c(=O)c2c3c(sc21)CCCCC3 the results were HP1b chromo inh 12%, BAZ2B inh 7%, G9a block -8%[59 µM] and JMJD2A Tudor inh -8%.
Screening Cn1c(-c2ccc(S(=O)(=O)N3CCCC3)cc2)csc1=Nc1ccc(Cl)c(Cl)c1 returned HP1b chromo inh inconclusive, BAZ2B inh -29%, G9a block inconclusive and JMJD2A Tudor inh 50µM*.
CCc1ccccc1NC(=O)c1sc(-n2nc(C)c(Cc3ccccc3)c2C)nc1C was read as HP1b chromo inh 54%, BAZ2B inh -18%, G9a block 6%[59 µM] and JMJD2A Tudor inh 1%.
`Cc1ccc(-c2nc3c(c(SCc4ccc(Br)cc4)n2)Cc2c(CO)cnc(C)c2O3)cc1` gave HP1b chromo inh 20%, BAZ2B inh inconclusive, G9a block -33%[59 µM] and JMJD2A Tudor inh -13%.
For CCCCCCn1cc(C(=O)O)c(=O)c2ccccc21 the results were HP1b chromo inh 27%, L3MBTL1 inh -10%, BAZ2B inh -35%, G9a block 45µM*, Sfp PPTase inh 10% and JMJD2A Tudor inh inconclusive.
`COc1ccc(C)cc1NC(=O)c1nnn(CC(=O)Nc2c(C)cccc2C)c1N` gave HP1b chromo inh 20%, BAZ2B inh 8%[57.1 µM], G9a block -5%[59 µM] and JMJD2A Tudor inh -4%.
Fc1ccc(OCCCCCn2ccnc2)cc1 was read as HP1b chromo inh 18%, L3MBTL1 inh -4%, BAZ2B inh -26%, G9a block 13%, Sfp PPTase inh -11% and JMJD2A Tudor inh -18%.
For COc1ccc(NC(=O)C2C3C=CC4(O3)C2C(=O)N(CCCN2CCCCC2)C4C(=O)NC2CCCC(C)C2C)cc1 (configuration not stated) the results were HP1b chromo inh 3%, BAZ2B inh -1%, G9a block 45µM*, Sfp PPTase inh 1% and JMJD2A Tudor inh -18%.
`C#CCOCCOCCOCCNc1nc(N2CCN(C(=O)CCCCCCCCCCNC(=O)[C@H]([C@@H](C)CC)n3cc(CCCCN=C(N)N)nn3)CC2)nc(N2CCN(C(=O)CCCCCCCCCCNC(=O)[C@H](CCCN=C(N)N)n3cc(C[C@@H](C)CC)nn3)CC2)n1` gave L3MBTL1 inh -9%, BAZ2B inh 50µM* and G9a block 2%[2.33 µM].
For C/C=C(\C)C(=O)NCCN1C2=NC[C@H](C)N2C[C@@H]1Cc1ccc(OC)cc1 the results were HP1b chromo inh 38%, L3MBTL1 inh 7%, BAZ2B inh -6%, Sfp PPTase inh 9% and JMJD2A Tudor inh -14%.
Cc1ccc(CN2CCN(c3ccccc3)CC2)o1 was read as HP1b chromo inh inconclusive, L3MBTL1 inh -4%, BAZ2B inh 50µM*, G9a block 22µM*, Sfp PPTase inh -18% and JMJD2A Tudor inh 20µM*.
Screening c1ccc(-n2cnc3cc(NCc4ccncc4)ccc32)cc1 returned HP1b chromo inh 11%, L3MBTL1 inh -8%, BAZ2B inh inconclusive, G9a block inconclusive, Sfp PPTase inh -26% and JMJD2A Tudor inh 56µM*.
